Experimental data reported in PubChem BioAssay (NCATS).
A number with no mark means an inactive call. Results filed as inconclusive are left out. The source made the active and inactive calls. Unless noted, calls come from the whole dose curve; as a rule, active = well fitted curve in either direction with a large enough effect (not every such curve was filed as active); inconclusive = small, poorly fitted or top-dose-only effect, or another doubt; inactive = flat fitted curve, though single readings scatter.

Legend:
[1] = biological target: Lysosomal acid glucosylceramidase (Homo sapiens) (UniProt P04062); assay: Glucocerebrosidase-p2 (AID 348; in the data active = potency below about 10 µM; note: potency is the fitted concentration of half-maximal effect); details: purified GBA, blue fluorogenic substrate, 40 min
Chain of Lysosomal acid glucosylceramidase (Homo sapiens) (P04062 whole entry, looked up): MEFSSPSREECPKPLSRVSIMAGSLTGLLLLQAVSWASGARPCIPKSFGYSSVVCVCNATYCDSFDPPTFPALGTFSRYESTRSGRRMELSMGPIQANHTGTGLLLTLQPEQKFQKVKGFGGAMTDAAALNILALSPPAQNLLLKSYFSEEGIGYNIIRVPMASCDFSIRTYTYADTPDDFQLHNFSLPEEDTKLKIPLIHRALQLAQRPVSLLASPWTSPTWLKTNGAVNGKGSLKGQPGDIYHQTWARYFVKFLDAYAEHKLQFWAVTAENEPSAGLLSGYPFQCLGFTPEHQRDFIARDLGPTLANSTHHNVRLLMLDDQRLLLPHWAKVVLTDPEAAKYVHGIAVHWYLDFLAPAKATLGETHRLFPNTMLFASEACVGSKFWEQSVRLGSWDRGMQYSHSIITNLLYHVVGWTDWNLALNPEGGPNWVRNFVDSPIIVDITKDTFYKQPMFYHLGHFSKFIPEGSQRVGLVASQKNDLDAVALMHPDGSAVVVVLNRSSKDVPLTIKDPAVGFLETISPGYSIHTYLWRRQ
How it was run: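 Compounds titrated from 0.6 nM upwards against 0.2 nM enzyme in pH 5.9 citric acid/KH2PO4, taurocholate, tween-20; blue fluorogenic substrate 80 uM, 40 min room temperature, stopped and read Ex 365/Em 440 for AC50.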

[2] = AP1 Signaling Pathway (AID 357); details: ME-180 AP-1-bla reporter, EGF-induced, beta-lactamase ratio, 5 h; at 7.69 µM (top of the series) unless noted;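 note: ME-180 reporter cells stimulated with EGF at its EC50 level; % is set by controls: 0 for no effect and ±100 for the full control effect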
How it was run: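 Cells are seeded overnight, exposed to compound titrations and an EC50 level of EGF for 5 hours at 37 °C, then loaded with CCF4 dye for 2.5 hours. Beta-lactamase activity under the AP-1 element is read as a blue/green ratio.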

[3] = biological target: Cytochrome P450 1A2 (Homo sapiens) (UniProt P05177); assay: p450-cyp1a2 (AID 410; calls by dose curve; note: potency is the fitted concentration of half-maximal effect;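 for activity change, negative = inhibition: -100% = full effect of reference inhibitor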); details: recombinant CYP1A2, luciferin-ME demethylation, luminescence; series mostly up to 11.4 µM
Chain of Cytochrome P450 1A2 (Homo sapiens) (P05177 whole entry, looked up): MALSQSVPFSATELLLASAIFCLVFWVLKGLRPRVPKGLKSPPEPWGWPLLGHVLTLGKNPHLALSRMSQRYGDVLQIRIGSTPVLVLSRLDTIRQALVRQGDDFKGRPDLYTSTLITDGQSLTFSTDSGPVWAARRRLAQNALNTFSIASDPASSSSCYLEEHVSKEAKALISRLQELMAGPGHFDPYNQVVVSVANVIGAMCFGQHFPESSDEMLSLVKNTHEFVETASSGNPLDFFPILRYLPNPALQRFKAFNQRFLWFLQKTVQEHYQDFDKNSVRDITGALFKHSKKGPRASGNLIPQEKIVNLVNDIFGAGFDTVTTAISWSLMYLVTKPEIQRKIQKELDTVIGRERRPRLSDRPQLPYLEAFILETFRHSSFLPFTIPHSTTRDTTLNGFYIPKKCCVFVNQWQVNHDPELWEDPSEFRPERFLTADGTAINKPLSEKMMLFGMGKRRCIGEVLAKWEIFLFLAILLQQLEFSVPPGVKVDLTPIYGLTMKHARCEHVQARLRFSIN
How it was run: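 Human CYP1A2 (20nM) demethylated Luciferin-ME at its Km (100uM) in 100mM KPO4. After 10 min compound preincubation, NADPH regeneration ran the reaction 60 min at room temperature. Luciferin was read by luminescence, normalized to 57 uM furafylline.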

[4] = NFAT Signaling Pathway (AID 444); details: Jurkat NFAT-bla M1, carbachol, beta-lactamase ratio, 5 h; at 7.69 µM (top of the series) unless noted;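 note: carbachol stimulus at about its EC50 of 1 µM final; % is set by controls: 0 for no effect and ±100 for the full control effect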
How it was run: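 Read-out: CCF4 FRET ratio (460 nm/530 nm) after 1 h RT dye loading, used for %activity and AC50 from titration series. Cells: Jurkat NFAT-β-lactamase/M1 line, treated with compound plus 1 uM carbachol for 5 h, 37 °C.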

[5] = Stat Signaling Pathway (AID 446); details: ME-180 SIE beta-lactamase reporter, IL-6 stimulated, 5 h; at 7.69 µM (top of the series) unless noted;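 note: ME-180 cervical cancer cells given 40 pM IL-6 alongside compound; SIE-controlled beta-lactamase reporter measured as 460/530 nm FRET emission ratio; % is set by controls: 0 for no effect and ±100 for the full control effect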
How it was run: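 Screening format detects activators and inhibitors alike: ME-180 SIE-bla cells stimulated at 40 pM IL-6 for 5 hrs with compound, then dual-emission beta-lactamase read at 405 nm excitation.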

[6] = biological target: Glucocorticoid receptor (Homo sapiens) (UniProt P04150); assay: GR-GFP Redistribution (AID 450;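 active = compounds whose dose series gives a full or clear partial fitted curve of increased nuclear translocation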; note: potency is the fitted concentration of half-maximal effect); details: U2OS GR-GFP nuclear translocation, laser cytometry, 2 h
Chain of Glucocorticoid receptor (Homo sapiens) (P04150 whole entry, looked up, the tested form may be a part): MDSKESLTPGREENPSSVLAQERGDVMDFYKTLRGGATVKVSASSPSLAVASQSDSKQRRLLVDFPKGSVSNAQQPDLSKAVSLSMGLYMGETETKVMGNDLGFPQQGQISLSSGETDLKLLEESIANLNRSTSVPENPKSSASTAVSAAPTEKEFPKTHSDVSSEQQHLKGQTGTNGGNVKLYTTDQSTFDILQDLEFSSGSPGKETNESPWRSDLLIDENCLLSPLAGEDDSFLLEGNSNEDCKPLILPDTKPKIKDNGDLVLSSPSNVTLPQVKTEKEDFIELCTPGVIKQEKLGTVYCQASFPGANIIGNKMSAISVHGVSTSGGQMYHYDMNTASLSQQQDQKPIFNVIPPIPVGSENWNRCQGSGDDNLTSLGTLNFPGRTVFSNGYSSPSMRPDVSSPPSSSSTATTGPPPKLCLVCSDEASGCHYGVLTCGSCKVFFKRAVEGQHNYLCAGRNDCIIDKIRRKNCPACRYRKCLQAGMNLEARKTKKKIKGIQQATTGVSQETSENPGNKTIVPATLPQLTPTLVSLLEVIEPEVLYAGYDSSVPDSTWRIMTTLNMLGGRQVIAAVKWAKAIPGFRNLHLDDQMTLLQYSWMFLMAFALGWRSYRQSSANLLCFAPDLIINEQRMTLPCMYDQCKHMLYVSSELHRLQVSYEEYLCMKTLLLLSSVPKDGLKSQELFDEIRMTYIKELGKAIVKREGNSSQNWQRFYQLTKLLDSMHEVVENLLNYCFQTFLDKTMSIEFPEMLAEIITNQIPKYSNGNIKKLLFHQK

[7] = biological target: Glucocorticoid receptor (Homo sapiens) (UniProt P04150); assay: GR-EFC Redistribution (AID 451; calls by dose curve; note: potency is the fitted concentration of half-maximal effect); details: CHO-K1 GR-EFC translocation, beta-gal luminescence, 2 h
How it was run: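 Translocation of GR-ED fusion to nuclear EA restores b-gal, read by luminescence after 1 h room-temperature detection. Engineered CHO-K1 biosensor cells, 1,000/well, exposed 2 h at 37 C to titrations up to 46 uM final.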

[8] = biological target: Mitogen-activated protein kinase 10 (Mus musculus) (UniProt Q61831); assay: JNK3 AlphaScreen Assay (AID 530); details: JNK3 lysate, c-Jun phosphorylation; series mostly up to 11.4 µM;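 note: kinase came from lysate of stimulated human HepG2 cells; signal reports phosphorylation of biotinylated GST-cJun 1-79 at Ser73 with 10 µM ATP; % is set by controls: 0 for no effect and ±100 for the full control effect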
How it was run: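 Room-temperature AlphaScreen kinase assay; pre-activated HepG2 lysate as JNK3 source, biotin-GST-cJun(1-79) substrate, 10 uM ATP, compound 15 min preincubation.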

[9] = biological target: 3',5'-cyclic-AMP phosphodiesterase 4B (Homo sapiens) (UniProt Q07343); assay: qHTS Assay for Inhibitors of PDE-IV (AID 607; active = well fitted activation curve with a large enough effect in the main read-out, with a control signal flat, not every such curve was filed as active; note: % of control where 0% means no effect); details: HEK293 ACTOne CNG channel cells, membrane potential fluorescence; series mostly up to 22.9 µM
Chain of 3',5'-cyclic-AMP phosphodiesterase 4B (Homo sapiens) (Q07343 whole entry, looked up): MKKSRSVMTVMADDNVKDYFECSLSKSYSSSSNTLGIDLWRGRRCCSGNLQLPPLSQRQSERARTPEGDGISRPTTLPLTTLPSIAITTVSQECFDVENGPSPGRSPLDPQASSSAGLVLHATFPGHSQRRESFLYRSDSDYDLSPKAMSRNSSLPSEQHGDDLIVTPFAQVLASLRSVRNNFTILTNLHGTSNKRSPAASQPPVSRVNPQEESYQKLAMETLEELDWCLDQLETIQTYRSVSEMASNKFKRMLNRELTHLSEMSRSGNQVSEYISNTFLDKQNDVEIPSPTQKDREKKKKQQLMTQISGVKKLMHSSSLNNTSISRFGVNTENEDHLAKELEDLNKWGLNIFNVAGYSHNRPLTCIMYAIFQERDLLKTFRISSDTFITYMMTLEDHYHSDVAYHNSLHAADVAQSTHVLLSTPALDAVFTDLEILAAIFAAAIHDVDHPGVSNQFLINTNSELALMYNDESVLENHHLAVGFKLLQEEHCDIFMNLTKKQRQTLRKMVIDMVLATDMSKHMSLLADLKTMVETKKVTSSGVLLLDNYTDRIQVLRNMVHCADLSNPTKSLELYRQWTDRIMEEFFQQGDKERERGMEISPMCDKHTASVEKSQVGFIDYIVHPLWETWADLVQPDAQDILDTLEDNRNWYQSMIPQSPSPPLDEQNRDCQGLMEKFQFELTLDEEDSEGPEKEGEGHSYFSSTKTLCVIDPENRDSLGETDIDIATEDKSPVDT
How it was run: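 The readout is membrane depolarisation from a cAMP-sensing CNG channel, detected with a potential dye at ex 535/em 590. Cells were HEK293-derived (endogenous PDE-IV) at 1000 cells/well, titrated up to 22.9 uM final.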

[10] = biological target: Cytochrome P450 3A4 (Homo sapiens) (UniProt P08684); assay: qHTS Assay for Activators of Cytochrome P450 3A4 (AID 885; active = well fitted curve in the direction sought with a large enough effect; an effect the other way counts as inactive or inconclusive; note: nearly all actives have a fitted effect of over 65% in size); details: recombinant CYP3A4, Luciferin-PPXE luminescence, 60 min; series mostly up to 11.4 µM
Chain of Cytochrome P450 3A4 (Homo sapiens) (P08684 whole entry, looked up): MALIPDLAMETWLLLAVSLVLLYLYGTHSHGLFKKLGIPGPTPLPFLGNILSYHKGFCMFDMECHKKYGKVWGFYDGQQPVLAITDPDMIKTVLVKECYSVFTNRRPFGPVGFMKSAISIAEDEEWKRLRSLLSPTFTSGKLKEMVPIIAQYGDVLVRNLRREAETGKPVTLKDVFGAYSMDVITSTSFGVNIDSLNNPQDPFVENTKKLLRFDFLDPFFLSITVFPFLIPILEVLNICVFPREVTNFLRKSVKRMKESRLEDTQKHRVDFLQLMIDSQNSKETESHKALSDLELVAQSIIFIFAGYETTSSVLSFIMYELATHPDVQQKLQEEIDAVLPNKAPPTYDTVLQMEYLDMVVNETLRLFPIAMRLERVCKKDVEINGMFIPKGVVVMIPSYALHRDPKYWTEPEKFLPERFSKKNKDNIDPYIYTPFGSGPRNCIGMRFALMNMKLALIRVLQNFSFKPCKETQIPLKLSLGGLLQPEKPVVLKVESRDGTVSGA
How it was run: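 Steps: enzyme/substrate mix dispensed; compound added, 10 min RT; NADPH regeneration solution added, 60 min RT; luciferin detection buffer stops reaction; 20 min later luminescence measured.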

[11] = biological target: Cytochrome P450 2D6 (Homo sapiens) (UniProt P10635); assay: qHTS Assay for Inhibitors and Substrates of Cytochrome P450 2D6 (AID 891; active = well fitted curve in the direction sought with a large enough effect; an effect the other way counts as inactive or inconclusive; note: potency is the fitted concentration of half-maximal effect; nearly all actives have a fitted effect of over 60% in size); details: recombinant CYP2D6, luciferin-ME EGE luminescence; series mostly up to 11.4 µM
Chain of Cytochrome P450 2D6 (Homo sapiens) (P10635 whole entry, looked up): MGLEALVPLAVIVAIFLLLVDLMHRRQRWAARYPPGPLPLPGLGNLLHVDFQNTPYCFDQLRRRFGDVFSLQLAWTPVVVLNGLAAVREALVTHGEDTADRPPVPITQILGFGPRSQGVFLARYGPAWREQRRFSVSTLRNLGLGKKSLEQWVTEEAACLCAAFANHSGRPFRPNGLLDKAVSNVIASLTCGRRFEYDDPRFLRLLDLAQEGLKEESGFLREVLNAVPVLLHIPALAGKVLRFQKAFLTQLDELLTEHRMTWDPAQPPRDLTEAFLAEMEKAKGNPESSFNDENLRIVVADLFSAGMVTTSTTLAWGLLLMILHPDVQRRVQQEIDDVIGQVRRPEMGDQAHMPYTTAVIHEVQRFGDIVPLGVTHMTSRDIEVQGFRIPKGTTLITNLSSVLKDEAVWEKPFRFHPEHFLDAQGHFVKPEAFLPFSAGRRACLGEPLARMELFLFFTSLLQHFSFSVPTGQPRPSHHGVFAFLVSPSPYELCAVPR
How it was run: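 Human CYP2D6 (5 nM) with 30 uM Luciferin-ME EGE (at Km) in 100 mM KPO4, compound preincubated 10 min, then NADPH regeneration system for 60 min at room temperature. Luciferin read by luminescence; normalized to 1.43 uM quinidine.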

[12] = biological target: Cytochrome P450 2C19 (Homo sapiens) (UniProt P33261); assay: qHTS Assay for Inhibitors and Substrates of Cytochrome P450 2C19 (AID 899; active = well fitted curve in the direction sought with a large enough effect; an effect the other way counts as inactive or inconclusive; note: nearly all actives have a fitted effect of over 60% in size; note: potency is the fitted concentration of half-maximal effect); details: recombinant CYP2C19, luciferin-H EGE luminescence; series mostly up to 11.4 µM
Chain of Cytochrome P450 2C19 (Homo sapiens) (P33261 whole entry, looked up): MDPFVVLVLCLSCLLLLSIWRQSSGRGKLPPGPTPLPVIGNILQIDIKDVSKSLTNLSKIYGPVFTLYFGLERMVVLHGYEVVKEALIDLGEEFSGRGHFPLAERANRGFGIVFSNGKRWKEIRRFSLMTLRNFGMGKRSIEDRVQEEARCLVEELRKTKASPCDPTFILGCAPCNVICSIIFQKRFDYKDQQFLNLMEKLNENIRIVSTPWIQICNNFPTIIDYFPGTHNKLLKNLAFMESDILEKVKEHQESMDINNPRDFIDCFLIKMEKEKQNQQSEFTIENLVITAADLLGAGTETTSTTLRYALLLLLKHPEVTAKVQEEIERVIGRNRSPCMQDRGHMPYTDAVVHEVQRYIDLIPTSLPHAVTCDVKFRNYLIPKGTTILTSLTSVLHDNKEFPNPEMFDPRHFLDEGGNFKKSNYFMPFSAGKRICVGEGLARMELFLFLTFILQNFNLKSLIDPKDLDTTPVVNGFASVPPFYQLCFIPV
How it was run: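 Luminescence readout of luciferin formed from 10uM Luciferin-H EGE (KM level) by 5 nM CYP2C19 in 50mM KPO4. 60 min NADPH-driven reaction at 37C after 10 min compound preincubation; data scaled to 57uM ketoconazole inhibition.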

Cc1ccc([C@@H](O)c2cnc(C)n2Cc2ccccc2)cc1
Potency [1]: > 11.4 µM
activity change, negative = inhibition [2]: -7.71%
Potency [3]: inactive
activity change, negative = inhibition [4]: -10.9%
activity, negative = inhibition [5]: -4.84%
Potency [6]: > 46 µM
Potency [7]: > 9.22 µM
Potency [8]: inactive
Potency [9]: inactive
Potency [10]: inactive
Potency [11]: 0.631 µM (active)
Potency [12]: 1.26 µM (active)

O=C1/C(=C/c2cccnc2)SC(=S)N1Cc1ccco1
Potency [1]: > 11.4 µM
activity change, negative = inhibition [2]: 0.116%
Potency [3]: 0.501 µM (active)
activity change, negative = inhibition [4]: -2.58%
activity, negative = inhibition [5]: -9.72%
Potency [6]: > 46 µM
Potency [7]: > 9.22 µM
Potency [8]: inactive
Potency [9]: inactive
Potency [10]: inactive
Potency [12]: 3.16 µM (active)

CCCn1cnc2c(SCc3ccc(Cl)cc3)nc(N)nc21
Potency [1]: > 11.4 µM
activity change, negative = inhibition [2]: -19.8%
Potency [3]: 1.26 µM (active)
activity change, negative = inhibition [4]: -4.9%
activity, negative = inhibition [5]: -5.52%
Potency [6]: > 46 µM
Potency [7]: > 9.22 µM
Potency [8]: inactive
Potency [9]: inactive
Potency [10]: inactive
Potency [12]: 0.501 µM (active)

c1ccc(C2=NN[C@@H]3c4ccccc4-c4ccccc4N3C2)cc1
Potency [1]: > 11.4 µM
activity change, negative = inhibition [2]: -18.5%
Potency [3]: 0.2 µM (active)
activity change, negative = inhibition [4]: -9.73%
activity, negative = inhibition [5]: -6.54%
Potency [6]: > 46 µM
Potency [7]: > 9.22 µM
Potency [8]: inactive
Potency [9]: inactive
Potency [10]: inactive

O=C(O)c1ccc(Oc2nc3ccccc3s2)cc1
Potency [1]: > 11.4 µM
activity change, negative = inhibition [2]: -5.86%
Potency [3]: 3.16 µM (active)
activity change, negative = inhibition [4]: 11.2%
activity, negative = inhibition [5]: 5.77%
Potency [6]: > 46 µM
Potency [7]: > 9.22 µM
Potency [8]: inactive
Potency [9]: inactive
Potency [10]: inactive
Potency [12]: 3.98 µM (active)

O=C(CSC1=NCCN1)Nc1ccccc1
Potency [1]: > 11.4 µM
activity change, negative = inhibition [2]: 15%
Potency [3]: 3.98 µM (active)
activity change, negative = inhibition [4]: -6.05%
activity, negative = inhibition [5]: -2.98%
Potency [6]: > 46 µM
Potency [7]: > 9.22 µM
Potency [8]: inactive
Potency [9]: inactive
Potency [10]: inactive
Potency [11]: 1.58 µM (active)

COc1cc2c3cc1Oc1c(OC)c(OC)cc4c1[C@@H](Cc1ccc(O)c(c1)Oc1ccc(cc1)C[C@@H]3N(C)CC2)CN(C)C4
Potency [1]: > 11.4 µM
activity change, negative = inhibition [2]: -11.4%
Potency [3]: inactive
activity change, negative = inhibition [4]: -11.8%
activity, negative = inhibition [5]: -1.76%
Potency [6]: > 46 µM
Potency [7]: > 9.22 µM
Potency [8]: inactive
Potency [9]: inactive
Potency [10]: inactive

CN(C)c1ccc(/C=N\NC(=O)c2cnc3ccccc3c2)cc1
Potency [1]: > 11.4 µM
activity change, negative = inhibition [2]: -12.8%
Potency [3]: 1.58 µM (active)
activity change, negative = inhibition [4]: 1.4%
activity, negative = inhibition [5]: -7.11%
Potency [6]: > 46 µM
Potency [7]: > 9.22 µM
Potency [8]: inactive
Potency [9]: inactive
Potency [10]: inactive

Nc1nc(Cc2ccccc2)nc(Cc2ccccc2)c1-c1ccccc1
Potency [1]: > 11.4 µM
activity change, negative = inhibition [2]: -20.1%
Potency [3]: 1 µM (active)
activity change, negative = inhibition [4]: 11.3%
activity, negative = inhibition [5]: -7.29%
Potency [6]: > 46 µM
Potency [7]: > 9.22 µM
Potency [8]: inactive
Potency [9]: inactive
Potency [10]: inactive

COc1cc2c(cc1OC)C(CCN)=NCC2
Potency [1]: > 11.4 µM
activity change, negative = inhibition [2]: 7.92%
Potency [3]: 5.01 µM (active)
activity change, negative = inhibition [4]: -11.2%
activity, negative = inhibition [5]: 8.17%
Potency [6]: > 46 µM
Potency [7]: > 9.22 µM
Potency [8]: inactive
Potency [9]: inactive
Potency [10]: inactive
Potency [12]: inactive

Cc1[nH]c2c(C)ccc(C)c2c1CC(=O)O
Potency [1]: > 11.4 µM
activity change, negative = inhibition [2]: -6.88%
Potency [3]: 3.16 µM (active)
activity change, negative = inhibition [4]: 10.6%
activity, negative = inhibition [5]: 9.85%
Potency [6]: > 46 µM
Potency [7]: > 9.22 µM
Potency [8]: inactive
Potency [9]: inactive
Potency [10]: inactive
Potency [12]: 0.316 µM (active)

CN1CCN(Cc2nc3cccc4c3c([n+]2[O-])-c2ccccc2-4)CC1
Potency [1]: > 11.4 µM
activity change, negative = inhibition [2]: -4.75%
Potency [3]: 1.26 µM (active)
activity change, negative = inhibition [4]: 9.77%
activity, negative = inhibition [5]: 6.12%
Potency [6]: > 46 µM
Potency [7]: > 9.22 µM
Potency [8]: inactive
Potency [9]: inactive
Potency [10]: inactive

Nc1ccccc1SCc1csc(-c2ccc(Cl)cc2)n1
Potency [1]: > 11.4 µM
activity change, negative = inhibition [2]: -17.2%
Potency [3]: 0.631 µM (active)
activity change, negative = inhibition [4]: -25.4%
activity, negative = inhibition [5]: -11.2%
Potency [6]: > 46 µM
Potency [7]: > 9.22 µM
Potency [8]: inactive
Potency [9]: inactive
Potency [10]: inactive
Potency [12]: 0.501 µM (active)

N#CCCSC(=S)[C@H]1CCCC1=N
Potency [1]: > 11.4 µM
activity change, negative = inhibition [2]: 13.5%
Potency [3]: 3.16 µM (active)
activity change, negative = inhibition [4]: -9.46%
activity, negative = inhibition [5]: -9.66%
Potency [6]: > 46 µM
Potency [7]: > 9.22 µM
Potency [8]: inactive
Potency [9]: inactive
Potency [10]: inactive
